For seven sequences, PBM binding z-score results are on record in the supplement of paper PMC6555819.

Holding throughout (assay): PBM binding z-score (relative to random genomic background probes); higher = stronger binding; sequences stand for … in GC…GCGATTGACAGCGTAGAATGAAGG
Assay [1] concerns PPARg:RXRa DBDmut IVT, anti-RXR (DBD mutation: RXRa K156A/R161A, NR concentration 270 nM, RXRa partner concentration 90 nM). Put shortly:
(§1)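 For binding z-scores, the reference was random background probes on custom Agilent 4×180K protein-binding microarrays. These arrays were incubated 1 h with ligand-free nuclear receptor dimers in PBS pH 7.4, 2% milk, 0.02% Triton X-100, 1 mM DTT, 0.2 mg/mL BSA and 0.4 mg/ml salmon testes DNA. Fluorescence was scanned after antibody detection of each partner (one per run) and regression-normalized.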

Assay [2] relates to PPARg:RXRa IVT, anti-PPARg (NR concentration 270 nM, RXRa partner concentration 90 nM). Put shortly: as §1
Assay [3] relates to PPARg DBDmut:RXRa IVT, anti-PPARg (DBD mutation: PPARg1 K132A/R137A, NR concentration 270 nM, RXRa partner concentration 90 nM). Put shortly:
as §1

In assay [4] the test system is PPARg DBDmut IVT, anti-PPARg (DBD mutation: PPARg1 K132A/R137A, NR concentration 270 nM). Put shortly:
as §1

Assay [5] has as its system PPARg homodimer (NR concentration 180 nM). Put shortly:
as §1

Assay [6] deals with PXR:RXRa (NR concentration 270 nM, RXRa partner concentration 90 nM). Put shortly:
as §1

Assay [7] has as its system PXR homodimer (NR concentration 270 nM). The method, boiled down:
as §1

Assay [8] deals with RARa:RXR (NR concentration 270 nM, RXRa partner concentration 90 nM). The method, boiled down:
as §1

Assay [9] concerns RARa homodimer (NR concentration 270 nM). Put shortly:
as §1

The test system of assay [10] is RARb:RXRa (NR concentration 270 nM, RXRa partner concentration 90 nM). Put shortly: as §1
Assay [11] deals with RARb homodimer (NR concentration 270 nM). Put shortly:
as §1

The subject of assay [12] is RARg:RXRa (NR concentration 270 nM, RXRa partner concentration 90 nM). The method, boiled down: as §1
The subject of assay [13] is RARg homodimer (NR concentration 270 nM). Put shortly:
as §1

In assay [14] the test system is RXRa DBDmut IVT, anti-RXR (DBD mutation: RXRa K156A/R161A, NR concentration 90 nM). The method, boiled down:
as §1

Assay [15] concerns RXRa homodimer (NR concentration 180 nM). The method, boiled down:
as §1

The test system of assay [16] is THRa:RXRa (NR concentration 90 nM, RXRa partner concentration 90 nM). Put shortly:
as §1

Assay [17] deals with THRa homodimer (NR concentration 90 nM). The method, boiled down: as §1
Assay [18] has as its system VDR homodimer (NR concentration 270 nM). The method, boiled down: as §1

Regarding CGAACTGGGTCATCCAGGACAGTGAATACATTGA, the PBM binding z-score in assay [1] was determined as 7.33; in assay [2], 8.01; in assay [3], 5.1; in assay [4], 4.27; in assay [5], 2.15; in assay [6], 2.01. Also, the PBM binding z-score was 0.0976 in assay [7]; 3.11 in [8]; 0.785 in assay [9]; 3.21 in assay [10]; 2.71 in assay [11]; 3.55 in assay [12]. The PBM binding z-score in assay [13] worked out at 3.7; in [14], 1.35; in assay [15] it was 2.99; in assay [16] it was 3.48; in assay [17] it was 1.25; in [18] it was 1.8.
ACTATTAGTTGAGACGAGGGTAACCGATAGGTTG: the PBM binding z-score is 0.111 in assay [1]; 0.339 in assay [2]; 0.757 in [3]; 0.539 in assay [4]; 0.211 in assay [5]; 0.245 in [6]. The PBM binding z-score stood at 0.43 in assay [7]; 0.64 in [8]; 0.125 in assay [9]; 0.342 in assay [10]; 0.218 in assay [11]; 0.256 in [12]. Moreover, the PBM binding z-score is 0.596 in assay [13]; 0.227 in assay [14]; 0.443 in assay [15]; 1.55 in [16]; -0.208 in [17]; 0.283 in assay [18].
For GGAACGAGGGCAAAGTTGATAGCCTCTGTCGACG, the PBM binding z-score is 4.2 in [1]; 4.33 in assay [2]; -0.184 in assay [3]; -0.449 in [4]; 0.223 in assay [5]; 1.1 in assay [6]. Besides, the PBM binding z-score was -0.21 in assay [7]; 1.37 in [8]; -0.637 in assay [9]; 2.24 in assay [10]; 1.42 in assay [11]; 2.14 in assay [12]. The PBM binding z-score is 1.91 in assay [13]; 2.49 in assay [14]; 1.84 in assay [15]; 1.35 in assay [16]; -0.295 in assay [17]; 1.54 in assay [18].
Regarding TCTCGGAGGACCCGAAAGGTCAGAGCTCGACATC, the PBM binding z-score in [1] is 1.1; in assay [2] it was 0.853; in assay [3], -0.22; in assay [4], -0.929; in [5] it was 1.7; in [6], 3.45. Further, the PBM binding z-score in assay [7] was -0.23; in assay [8], 4.13; in assay [9], 0.185; in [10], 3.68; in assay [11], 4.21; in assay [12], 3.92. Also, the PBM binding z-score in assay [13] came to 4.15; in assay [14] it was 0.325; in assay [15] it was 4.04; in assay [16], 2.75; in assay [17], 0.369; in assay [18], 0.435.
CCTCGGAGTACAACAGGAGGTCAGAGCTGCCAGA: the PBM binding z-score in [1] was 0.161; in assay [2], 0.257; in assay [3], -0.9; in [4] it was -1.14; in assay [5], 1.18; in assay [6] it was 2.19. Moreover, the PBM binding z-score was found to be 0.607 in [7]; 2.23 in assay [8]; 0.843 in [9]; 2.06 in assay [10]; 2.99 in assay [11]; 3.01 in assay [12]. Moreover, the PBM binding z-score in assay [13] amounted to 2.39; in assay [14] it was 1.27; in assay [15] it was 1.86; in assay [16], 2.16; in assay [17], 0.436; in assay [18], 1.47.
As to TCTGCTCGGTCAGTTGGTCAGCTAACGAGCTGCC, the PBM binding z-score in assay [1] is 0.685; in assay [2] it was 0.74; in assay [3], -0.215; in [4], 0.0745; in [5], -0.826; in [6], -0.447. Besides, the PBM binding z-score was -1.11 in [7]; -0.352 in assay [8]; -1.55 in [9]; 1.73 in assay [10]; 1.35 in assay [11]; 0.987 in assay [12]. In addition, the PBM binding z-score in assay [13] is 1.71; in assay [14], -0.175; in assay [15], -0.299; in assay [16], -0.381; in assay [17] it was -0.999; in assay [18], -0.918.
For the sequence CGTCAAAGTTCAACTAAGGCAACGTAAAGCACGC, the PBM binding z-score in assay [1] was 0.00616; in [2] it was 2; in assay [3] it was 0.22; in assay [4], -0.059; in assay [5] it was 3.19; in [6] it was 4.83. For the same sequence, the PBM binding z-score in assay [7] was 4.13; in [8] it was 3.62; in assay [9] it was 1.59; in assay [10], 5.21; in assay [11], 4.17; in assay [12] it was 5.79. Also, the PBM binding z-score in assay [13] is 6.64; in assay [14], 4.64; in assay [15] it was 5.05; in assay [16], 4.74; in assay [17], 0.241; in assay [18], 3.68.
